Shown are actives, neighbours in structure and some others; about 12% of the full set was active somewhere.
BAZ2B block: BAZ2B (human) inhibition; 4.4% of 360,000 active; Potency, µM (titrated, usually from 114 µM), for inactives: top-dose activity change, negative = inhibition, actives largely listed as inhibitors; Q9UIF8; AlphaScreen BAZ2B-H3K14Ac peptide displacement; AID 504333; further: potency means the concentration at half of the fitted maximal effect; on the % scale 0 is the no-effect control and ±100 the full control effect; nearly all actives have a fitted effect of over 60% in size
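AlphaScreen displacement: compounds (up to 110uM) incubated 30 min at room temperature with a preformed 50 nM BAZ2B/50 nM biotinylated H3K14Ac peptide complex in PBS pH 7.4 with Tween-20. Donor and acceptor beads at 10 ug/mL final added, 20 min light-protected before reading.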
PLK1 PBD inh: blocks phosphopeptide binding to human PLK1 polo-box domain | P53350 | Plk1 PBD binding of FITC phosphopeptide, fluorescence polarization | Potency, µM, for the others: max response, negative = inhibition, usual class: inhibitors | 2.8% of 360,000 active; further: potency means the concentration at half of the fitted maximal effect; series mostly up to about 57 µM; on the % scale 0 is the no-effect control and ±100 the full control effect; nearly all actives have a fitted effect of over 65% in size
HP1b chromo inh: inhibitors of HP1-beta chromodomain binding to methylated histone tails; P83916; AlphaScreen HP1-beta / biotin-H3K9me3 peptide binding; Potency, µM (doses to about 114 µM), for inactives: at the highest dose activity change, negative = inhibition, hits mostly inhibitors; 0.56% of 390,000 active; further: potency means the concentration at half of the fitted maximal effect; nearly all actives have a fitted effect of over 70% in size
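HP1-beta protein (50 nM final) preincubated 30 min at room temperature with biotinylated H3(1-18)K9me3 peptide (50 nM) in PBS pH 7.4, 0.01% Tween-20, then compound added for 30 min. AlphaScreen streptavidin donor/nickel chelate acceptor beads (10 ug/mL final), 30 min dark, luminescence read.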
JMJD2A Tudor: inhibitors of human JMJD2A Tudor domain | AlphaScreen JMJD2A-Tudor / H3K4me3 peptide binding | Potency, µM (doses to about 114 µM), for the others: at the highest dose activity change, negative = inhibition, usual class: inhibitors | 4.4% of 390,000 active | AID 504339; further: potency means the concentration at half of the fitted maximal effect; on the % scale 0 is the no-effect control and ±100 the full control effect; nearly all actives have a fitted effect of over 50% in size
G9a inh: G9a (human) methyltransferase inhibition; Potency, µM (titrated, usually from 102 µM), for inactives: at the highest dose activity, negative = inhibition, actives largely listed as inhibitors; AID 504332; Q96KQ7; 8.8% of 350,000 active; G9a H3K9 monomethylation, AlphaScreen, 2 h; further: potency means the concentration at half of the fitted maximal effect; on the % scale 0 is the no-effect control and ±100 the full control effect; nearly all actives have a fitted effect of over 75% in size
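Step 1: enzyme (final 20 nM) with compound, 15 min RT. Step 2: substrate peptide 500 nM and SAM 20 uM, 2 h RT. Step 3: anti-H3K9me1 antibody and AlphaScreen beads, 10 min, then plate read.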
PI5P4K alpha inh: blocks human PI5P4K alpha kinase activity; P48426; PI5P4Kalpha enzyme, ADP-Glo luminescence, 60 min; stronger effect = lower value; max response, %; 1.2% of 330,000 active; AID 652105; active means max response of -50% or lower; inconclusive means between -30% and -50%; inactive means -30% or higher; further: value at the top dose of about 77 µM; on the % scale 0 is the no-effect control and ±100 the full control effect
Target sequence (P48426 whole entry, looked up): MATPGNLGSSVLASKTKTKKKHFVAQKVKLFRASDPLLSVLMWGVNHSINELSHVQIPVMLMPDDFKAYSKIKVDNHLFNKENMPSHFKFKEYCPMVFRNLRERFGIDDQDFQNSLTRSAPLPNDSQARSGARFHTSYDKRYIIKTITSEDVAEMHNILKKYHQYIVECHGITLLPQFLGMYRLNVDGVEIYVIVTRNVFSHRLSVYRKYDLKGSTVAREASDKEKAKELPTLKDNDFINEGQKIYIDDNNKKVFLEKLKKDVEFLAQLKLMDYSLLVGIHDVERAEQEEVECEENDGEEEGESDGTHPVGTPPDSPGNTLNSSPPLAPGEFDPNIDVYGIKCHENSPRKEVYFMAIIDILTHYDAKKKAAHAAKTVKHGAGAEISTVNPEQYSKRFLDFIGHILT
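Human PI5P4Kalpha with substrate in 0.038 M HEPES pH 7.4, 0.28 mM EGTA, 0.1% CHAPS, 5% DMSO; reaction started with 5 microM ATP (final), 60 min at room temperature. ADP formed read by ADP-Glo luminescence.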
Starred values were filed as active, the others as inactive; ? = inconclusive; · = no result given; [ ] = remark or other dose. Unless noted, the call rests on the fitted dose curve; in most records, active means well fitted curve in the direction sought with a large enough effect; inconclusive means small, poorly fitted or top-dose-only effect, or another doubt; inactive means no such curve, though single readings can be large; an effect the other way counts as inactive or inconclusive.

SMILES	BAZ2B block	PLK1 PBD inh	HP1b chromo inh	JMJD2A Tudor	G9a inh	PI5P4K alpha inh
CC1(C)Cc2c(c(-c3ccco3)nc3sc4c(NCC5CCCO5)ncnc4c23)CO1 (stereo not drawn)	5.3%	?	4.4%	?	-19.1%[59 µM]	-20.6
NS(=O)(=O)c1ccc(-c2ccc(/C=N/NC(=O)c3ccccc3O)o2)cc1	-3.8%	-8.4%	38.2%	-12.9%	·	?
CCCSc1nnc(CSc2nc3ccccc3s2)n1-c1ccccc1	8.3%	-8.2%	33.2%	-2.6%	4.4%[0.501 µM]	·
O=C(NCc1ccccc1)c1nn(-c2ccccc2)nc1CO	-22.9%	·	63.0%	-14.2%	20.3%[59 µM]	·
CSc1ccccc1C(=O)NC1CCCN(Cc2ccccc2F)C1 (stereo not drawn)	-4.2%	-8.4%	51.4%	-11.0%	10µM*	5.6
Cc1cccc(OCC(=O)Nc2ccc(S(=O)(=O)N3CCCC3)cc2)c1	-9.2%	-24.8%	37.9%	-9.6%	31.6µM*	-15.4
CCCN1C(=O)S/C(=C\c2ccc(N3CCOCC3)cc2C)C1=O	?	·	·	·	-42.2%	·
CC(=O)N1CCN(C(=O)c2ccc(NS(=O)(=O)c3ccc4c(c3)OCCO4)cc2)CC1	6.6%	-10.2%	28.2%	-12.1%	-42.1%	-0.2
COc1ccc(Cl)cc1NC(=O)CN(C)C(=O)Cc1ccsc1	-4.4%	0.9%	39.9%	-9.7%	28.2µM*	2.5
CCOC(=O)C1=C(CC)OC(N)=C(C#N)C1c1cccs1 (stereo not drawn)	-23.8%	-9.5%	21.0%	-16.3%	50.1µM*	·
Cc1cccc(OCc2n[nH]c(=S)o2)c1C	56.2µM*	-4.4%	50.0%	-12.9%	20µM*	-12.0
COc1ccc(-c2cn3cccnc3n2)cc1NC(=O)c1c(F)cccc1F	2.8%	·	27.0%[57 µM]	-2.3%	-4.4%[59 µM]	·
CC(=O)NC(Cc1cccc(C)c1)C(=O)NC1CCN(C(=O)NCc2ccccc2)CC1 (stereo not drawn)	7.3%	4.6%	27.5%	8.5%	19.9%	3.0
CC(=O)c1ccc(Nc2ccc(-c3ccccc3C)nn2)cc1	79.4µM*	?	10.2%	-31.6%	·	-1.2
CSc1nc2sc3c(c2c(=O)n1Cc1ccccc1)CCC(C(C)(C)C)C3 (stereo not drawn)	-15.4%	·	21.4%	-3.9%	-34.3%[59 µM]	·
COCCCNCCCCSc1ccc(Cl)cc1	?	-2.7%	?	10µM*	3.55µM*	-9.3
COc1cc(/C=C2/SC(=S)N(Cc3ccccc3)C2=O)ccc1OS(C)(=O)=O	?	-16.7%	-26.4%	?	12.6µM*	1.4
Cc1cc(-c2ccccc2)nc(N/N=C/c2ccc(O)cc2)n1	-30.6%	6.6%	12.6%	-24.9%	2.3%[0.501 µM]	-5.0
Cc1ccc2c(=O)c(C(=O)c3cccc(Cl)c3)cn(CC(=O)Nc3ccc4c(c3)OCCO4)c2n1	-0.8%	·	47.6%	-0.6%	6.6%[59 µM]	·
CCc1nnc(NS(=O)(=O)c2ccc(NC(=S)NC(=O)/C=C/c3ccc([N+](=O)[O-])cc3)cc2)s1	?	-11.4%	42.3%	2.8%	35.5µM*	-17.0
C/C=C/c1ccc(OCC(O)CN2CCCCC2CC)c(OC)c1 (stereo not drawn)	56.2µM*	-8.2%	?	3.55µM*	22.4µM*	-10.4
Cc1nc(-c2ccc(F)cc2)sc1CCNC(=O)Cc1ccc(F)cc1	0.0%	·	20.4%[57 µM]	-25.2%	-3.6%[59 µM]	·
Cc1ccc(N=Cc2ccc(N(C)C)cc2)cc1	-6.2%	-3.3%	6.5%	-14.4%	-35.5%	-8.5
Cc1ccc(S(=O)(=O)Nc2ccnc3ccccc23)cc1	5.2%	26.7µM*	-12.4%	-31.3%[57.1 µM]	3.6%[59 µM]	-10.7
CSC1=N/C(=C\c2ccc(C)s2)C(=O)S1	-1.8%	-18.6%	27.1%	-16.2%	9.9%[59 µM]	1.1
CC(C)(C)c1ccc(O)c(N=Cc2cc3c(cc2[N+](=O)[O-])OCO3)c1	50.1µM*	26.7µM*	?	?	5.9%[0.501 µM]	-13.5
O=c1c(Br)ccc(Br)cc1Br	·	0.532µM*	-8.7%	-27.1%	·	-6.1
CCC(=O)N1CCc2cc(S(=O)(=O)NCCC(=O)Nc3ccc(N(CC)CC)cc3C)ccc21	·	·	-13.7%	?	10µM*	·
CCCn1nnnc1NCc1ccc(F)cc1	-2.1%	-8.1%	45.9%	-13.7%	·	3.6
